The campaign covered roughly 1,600 compounds. About 20 (1%) were called active.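 Rule for the calls: active = ratio of uncleaved NAD to its breakdown product ADP-ribose above 4, meaning the enzyme was inhibited; inactive = the rest.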 Many of the other results were omitted from the sample, so actives are more common in it than they were.
The molecules below were run against NAD(+) hydrolase SARM1 (Homo sapiens) (UniProt Q6SZW1) (assay: SARM1 TIR NADase inhibitors by HPLC, primary screen, cell lysate, HPLC readout (AID 1508615;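 note: substrate NAD at 5 µM with 60 min at 37 °C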)). Details: HEK293T SAM-TIR lysate, at 5 µM, active compounds read high.
Sequence of NAD(+) hydrolase SARM1 (Homo sapiens) (Q6SZW1 whole entry, looked up): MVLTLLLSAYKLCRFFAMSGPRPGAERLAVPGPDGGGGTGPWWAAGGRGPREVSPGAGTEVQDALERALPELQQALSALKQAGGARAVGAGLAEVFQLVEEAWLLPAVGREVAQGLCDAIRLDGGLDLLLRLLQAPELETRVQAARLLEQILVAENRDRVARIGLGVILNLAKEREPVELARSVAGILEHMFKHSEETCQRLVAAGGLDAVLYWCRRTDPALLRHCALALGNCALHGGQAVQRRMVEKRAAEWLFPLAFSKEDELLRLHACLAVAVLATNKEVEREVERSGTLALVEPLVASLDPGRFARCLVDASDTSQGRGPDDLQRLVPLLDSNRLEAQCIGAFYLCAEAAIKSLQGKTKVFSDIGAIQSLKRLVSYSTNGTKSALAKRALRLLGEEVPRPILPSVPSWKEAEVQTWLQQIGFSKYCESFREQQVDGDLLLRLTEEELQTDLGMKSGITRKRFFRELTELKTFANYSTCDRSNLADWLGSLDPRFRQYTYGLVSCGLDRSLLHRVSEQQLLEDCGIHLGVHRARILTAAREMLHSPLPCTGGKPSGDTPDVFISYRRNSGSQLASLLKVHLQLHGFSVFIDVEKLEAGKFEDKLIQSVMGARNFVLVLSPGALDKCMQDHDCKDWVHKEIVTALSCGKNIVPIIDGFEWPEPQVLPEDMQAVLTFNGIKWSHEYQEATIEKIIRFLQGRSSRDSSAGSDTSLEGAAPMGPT

SMILES	NAD/ADPR ratio
Cc1ccc(N2CCN(CC(O)COc3cccc(C)c3)CC2)cc1 (centres undefined)	3 (inactive)
O=C(c1cccnc1)c1cc(-c2ccccn2)c(=O)n2ccccc12	3 (inactive)
Cc1cccc(Nc2sc(C(=O)c3cc4cc(Cl)ccc4o3)c(N)c2C#N)c1	3 (inactive)
NC(=O)Nc1n[nH]c(-c2ccccc2)n1	3 (inactive)
Cc1ccc(C(C)C)cc1NC(=O)Nc1ccc([N+](=O)[O-])cc1	3 (inactive)
Nc1ccc(C(=O)Nc2ccc(Nc3ccncc3)cc2)cc1	3 (inactive)
CCC(CO)Nc1nc2ccc(Cl)cc2c2ccccc12 (centres undefined)	3 (inactive)
Clc1nc(NCCc2ccccc2)c2cn[nH]c2n1	2.8 (inactive)
O=C(/C=C/c1cccnc1)c1ccccc1O	3 (inactive)
Oc1ccc2ccc3[nH]cnc3c2c1	3 (inactive)
CCOc1ccc(NC(=O)N(O)C2(C#N)CCCCC2)cc1	3 (inactive)
COC(=O)Nc1csc2c1NC(=O)CCCC2	3 (inactive)
COc1cccc(NC(=S)Nc2ccc(O)cc2)c1	3 (inactive)
S=c1c2[nH]cnc2ncn1CCSc1ncnc2nc[nH]c12	3 (inactive)
Nc1ncnc2c1ncn2C1C=C(CO)C(O)C1O (centres undefined)	3 (inactive)
c1ccn(CCc2ccncc2)c1	3 (inactive)
Cn1ncc2c(Nc3ccccc3Cl)nc(Nc3ccccc3Cl)nc21	3 (inactive)
CCCCOP(=O)(OCCCC)C1(C)CC(=O)CC(C)(C)C1 (centres undefined)	3 (inactive)
O=C(Nc1ccc(Cl)cc1)c1cc2c(cc1O)[nH]c1ccccc12	3 (inactive)
CNc1ncn(-c2c(C)cccc2C)c(=O)n1	3 (inactive)
Oc1ccc(Cc2ccccc2Cl)c(O)c1	3 (inactive)
O=C(O)C(Cc1ccccc1N(CCO)CCO)N1C(=O)c2ccccc2C1=O (centres undefined)	3 (inactive)
Nc1ncnc2c1ncn2C1OC(CO)C(O)C1N (centres undefined)	3 (inactive)

SMILES	NAD/ADPR ratio
CSc1nc(Cl)cc(=O)[nH]1	3 (inactive)
Nc1ccnn1-c1ccccc1	3 (inactive)
Cc1c(C(C)(C(=O)O)c2c(C)n(C)c3ccccc23)c2ccccc2n1C	3 (inactive)
O=S(=O)(O)c1ccc2c(c1)C(C(Cl)(Cl)Cl)OC(C(Cl)(Cl)Cl)O2 (centres undefined)	3 (inactive)
Clc1ccc(-c2n[nH]c3c2Cc2ccccc2-3)cc1Cl	3 (inactive)
CC1(C)CC(=O)C(CC(=O)c2ccccc2)=C(NN=C(N)N)C1	3 (inactive)
Cc1nn(-c2ccccc2)c2c1C(c1ccc([N+](=O)[O-])cc1)C(C#N)=C(N)O2 (centres undefined)	3 (inactive)
C=CCN1CCN(c2ccncc2S(=O)(=O)N2CCN(C)CC2)CC1	3 (inactive)
O=C1CCC(NC(=O)c2ccccc2)C(=O)N1 (centres undefined)	3 (inactive)
O=C1c2cc([N+](=O)[O-])ccc2-c2cc(Br)c(N=C(NO)C(F)(F)F)cc21	3 (inactive)
O=C(c1ccccc1)C1C(c2ccccc2)C1[N+](=O)[O-] (centres undefined)	5.3 (active)
NCc1c(O)ccc2ccccc12	3 (inactive)
C=CCOc1ccnc(-c2ccccc2)n1	3 (inactive)
O=c1[nH]cnc(CN2CCCCC2)c1O	3 (inactive)
C#CCSc1nnnn1-c1ccc(Br)c(C)c1	3 (inactive)
Cn1cnc([N+](=O)[O-])c1Sc1ncn[nH]1	3 (inactive)
O=[N+]([O-])c1ccc(NN=C(c2ccccc2)c2ccccc2)nc1	2.8 (inactive)
O=C(O)CCC1(c2ccccc2)NC(=O)NC1=O (centres undefined)	3 (inactive)
Cn1c2ccccc2c2ccc3c(c21)C(=O)C=CC3=O	12.5 (active)
CN(C)CC1C2CCC(C2)C1O (centres undefined)	3 (inactive)
CCOC(=O)c1c[nH][nH]c1=O	3 (inactive)
CC(=O)[C@@]1(O)C(C)CC2C3C=C(C)C4=Cc5c(cnn5-c5ccccc5)C[C@]4(C)C3C(O)C[C@@]21C (some centres undefined)	3 (inactive)
Cn1c(=O)c2c(nc(N3CCOCC3)n2C)n(C)c1=O	3 (inactive)

SMILES	NAD/ADPR ratio
NC(N)=Nc1nc2ccc([N+](=O)[O-])cc2[nH]1	3 (inactive)
Cc1nc(N)[nH]c(=O)c1CCCNc1ccc(CCC2(CCl)OCCO2)cc1	3 (inactive)
Cc1nc(Nc2ccc(F)cc2)nc(Nc2ccc(F)cc2)c1[N+](=O)[O-]	3 (inactive)
Cc1ccc([N+](=O)[O-])cc1NC(=O)Nc1cccc(F)c1	3 (inactive)
COc1ccc(C2=NC(=O)NC2c2ccc(OC)cc2)cc1 (centres undefined)	3 (inactive)
Cc1cc2nc3ccc(=[N+](C)C)cc-3sc2cc1N	3 (inactive)
C=CCN(CC=C)C(=O)Nc1cc(OC)ccc1OC	3.2 (inactive)
COc1ccc2c(c1)c1ccc3c(c1n2C)C(=O)C=CC3=O	7.6 (active)
CC1(C)CCCC2(C)C(OCCO)=CC(=O)C=C12 (centres undefined)	3 (inactive)
CCC(C)Nc1nc2c(c(=O)n(C)c(=O)n2C)n1C (centres undefined)	3 (inactive)
O=C(c1cccnc1)C1Cc2ccccc2C1=O (centres undefined)	3 (inactive)
O=[N+]([O-])c1ccc(Sc2cccc[n+]2[O-])c2nonc12	12.6 (active)
O=c1c2ccccc2ncn1-c1ccc(Cl)cc1	3 (inactive)
CC12CCC(C(=Nc3ccc(N=C4C(=O)C5(C)CCC4C5(C)C)cc3)C1=O)C2(C)C	3 (inactive)
CN(C)c1nc(=NCc2ccco2)ss1	9.7 (active)
CC(NC(=O)c1ccc(Cl)c(Cl)c1)c1ccc(-c2ccccc2)cc1 (centres undefined)	3 (inactive)
CCCc1cc(=O)oc2c3c(c4c(c12)OC(C)(C)C=C4)OC(C)C(C)C3O (centres undefined)	3 (inactive)
Cc1cc2cc3c(=O)[nH]c(=O)cc-3n(CC(O)C(O)C(O)CO)c2cc1C (centres undefined)	3.3 (inactive)
Cc1cccc2c1c1ccc3c(c1n2C)C(=O)C=CC3=O	8.3 (active)
CC1(C)CC[C@]2(C(=O)n3ccnc3)CC[C@]3(C)[C@H](C(=O)C=C4[C@@]5(C)C=C(C#N)C(=O)C(C)(C)[C@@H]5CC[C@]43C)[C@@H]2C1	6.5 (active)
Cc1c(N2CCCC2)cc2c(c1NC(=O)c1ccccc1Cl)C(C)(C)CC2(C)C	3 (inactive)
O=C(Oc1ccccc1)c1cccc2cccc(C(=O)Oc3ccccc3)c12	3 (inactive)
NC(=S)Nc1cccc(Cl)c1	3 (inactive)

— PubChem BioAssay AID1508615 (Milbrandt Lab, Department of Genetics, Washington …, 2020)
